Screening results (PubChem)
HCMV antiviral: human cytomegalovirus inhibition; 410,000 tested, 4.5% active; activity change, negative = inhibition, % at 57.5 µM; HFF cells, HCMV-luciferase reporter, 72 h; hits give low values; in the data active means activity change below about -60%; inconclusive means no clear call, values can overlap the other calls; inactive means above about -39%
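Screen run at 2 compound doses on HFFs infected with reporter HCMV, MOI 1 PFU/cell. Luciferase activity from cell lysates at 72 h post infection gave inhibition relative to buffer-only and Salinomycin wells.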
VACV mCherry inh: inhibitors of vaccinia virus infection (mCherry reporter signal); Vaccinia virus mCherry reporter infection, fluorescence; Potency, µM (top dose mostly 36.5 µM), most hits filed as inhibitors; 310,000 tested, 0.63% active; AID 720579; calls by dose curve; tested in A549 cells; further: nearly all actives have a fitted effect of over 35% in size
MARV entry inh: blocks Marburg virus binding to or entry into cells | Marburg virus pseudotyped entry inhibition, cell reporter | Potency, µM (series often up to 37.8 µM), actives largely listed as inhibitors | 300,000 tested, 1.8% active; calls by dose curve; tested in HEK293 cells
Lassa entry inh: Lassa virus entry inhibition. Lassa virus pseudotype entry inhibition, cell reporter. Potency, µM (highest dose often 37.9 µM), most hits filed as inhibitors. 300,000 tested, 1.2% active. AID 540256; calls by dose curve; tested in HEK293 cells; further: nearly all actives have a fitted effect of over 50% in size
HCV inhibitor: inhibitors of hepatitis C virus infection; Huh7.5.1 HCVcc-Cre infection, luciferase reporter, 44 h; Potency, µM (doses to about 41.8 µM), most hits filed as inhibitors; 340,000 tested, 3.4% active; AID 651820; active means well fitted inhibition curve with a large enough effect; inconclusive means small, poorly fitted or top-dose-only effect, or another doubt; inactive means no such curve, though single readings can be large or run the other way
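Cells seeded at 1,000/well and cultured 4 h, then compounds added followed by HCVcc-Cre virus (~0.5 moi). After 44 h further culture, luciferase substrate was added, plates held 15 min at room temperature, and luminescence read for 15 sec.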
VACV Venus inh: vaccinia inhibition (Venus reporter); Potency, µM (titrated, usually from 36.5 µM), most hits filed as inhibitors; 330,000 tested, 0.46% active; Vaccinia virus Venus reporter expression, fluorescence; calls by dose curve; tested in A549 cells; further: nearly all actives have a fitted effect of over 30% in size
Numbers stand for hits; n = inactive; u = inconclusive; x = no result shown; [ ] = dose if it differs, or a comment. The list is not random: actives were taken first. Their share in the collection is about 7.8%.

SMILES	HCMV antiviral	VACV mCherry inh	MARV entry inh	Lassa entry inh	HCV inhibitor	VACV Venus inh
COc1cc(Nc2c3c(nc4ccccc24)CCC3)cc(OC)c1OC	-75	u	u	n	u	u
CN1C(=O)N(c2ccccc2)[C@@H](Nc2nncs2)C1(C)C	x	x	n	x	x	x
Fc1ccc(NN2CCOCC2)cc1-c1noc2ccccc12	n	x	x	x	x	x
COc1ccc(-c2cc(C(C)=O)c(C)n2CCC(=O)Nc2ccc(C(F)(F)F)cc2)cc1	n	n	x	u	x	n
COc1ccc(NC(=O)c2oc3ccccc3c2NC(=O)C2CCCO2)cc1OC (centres undefined)	u	n	u	u	u	n
CC(C)c1nn2c(=O)cc(COC(=O)c3ccc(NC(=O)CCc4ccccc4)cc3)nc2s1	n	n	x	n	x	n
CCOc1ccc(-n2c(=O)c3c4c(sc3n(CC(=O)NC(C)CC)c2=O)CCCC4)cc1 (centres undefined)	n	n	n	n	x	n
Cc1cc(Oc2ccc(-c3ccccc3)cc2)nc(N2CCOCC2)n1	n	x	11.2µM	3.98µM	n	n
CCn1c(SCC(=O)c2[nH]c(C)c(C(C)=O)c2C)nnc1-c1cccs1	-93	x	n	n	u	x
Cc1cccc(N=C2NC(=O)/C(=C/c3cccn3C)S2)c1	n	x	x	x	11.2µM	x
CCOC(=O)c1c(NC(=O)CN2CCCCC2)sc2c1CCN(C(=O)OCC)C2	-60	u	u	u	10µM	n
CC(=O)Nc1ccc(S(=O)(=O)N2CCN(S(=O)(=O)c3ccc(NC(C)=O)cc3)CC2)cc1	x	n	n	n	n	n
CCOC(=O)N1CCN(S(=O)(=O)c2ccc(C(=O)N(CCN(C)C)c3nc4ccc(Cl)cc4s3)cc2)CC1	n	x	x	x	u	x
O=C(C[n+]1ccc2ccccc2c1)c1ccc(F)cc1	x	n	x	x	x	n
COC(=O)CCCC[C@@H]1O[C@H](CCc2ccccc2)CC2=C1C(=O)OC(C)(C)O2	n	n	x	x	x	n
Cc1ccc(C)c(N2CCN(C(=O)COc3cc(=O)n(C)c4ccccc34)CC2)c1	n	x	n	18.3µM	u	x
N#Cc1cnn(-c2nc(SCc3ccccc3)nc3sc4c(c23)CCCC4)c1N	-101	x	n	n	n	x
C=C1C=C(C)n2ncc(C(=O)Nc3cccc4cnccc34)c2N1	x	n	x	x	x	n
COc1ccc2cc3cc(C(=O)NCc4ccc5c(c4)OCO5)oc3nc2c1	n	n	u	0.82µM	n	n
CNCCc1c[nH]c2ccc(O)cc12	n	n	u	n	3.16µM	n
COc1ccccc1N1CCN(c2nc(-c3ccccc3)cc(C(F)(F)F)n2)CC1	n	x	n	n	u	x
COc1ccc(CCNC(=O)c2ccc(CNS(=O)(=O)c3ccc(C(C)(C)C)cc3)cc2)cc1OC	n	n	n	n	u	n
COc1cc(/C=N/NC(=O)c2ccccc2Cl)ccc1Oc1ccc([N+](=O)[O-])cn1	u	x	x	x	11µM	x
COc1ccc2sc(N(Cc3cccnc3)C(=O)c3ccc4c(c3)OCCO4)nc2c1	-89.9	n[7.34 µM]	x	u	x	n[7.34 µM]
CC(C)C[C@H](NC(=O)CC[C@H]1O[C@@H](n2ccc(=O)[nH]c2=O)[C@H](O)[C@@H]1O)C(=O)O	n	n	x	x	x	n
SMILES	HCMV antiviral	VACV mCherry inh	MARV entry inh	Lassa entry inh	HCV inhibitor	VACV Venus inh
CS(=O)(=O)Nc1cccc(-c2nc(Nc3ccc(F)cc3)c3ccccc3n2)c1	x	n	x	x	x	n
COc1cc(=O)n2c(c1C(=O)N(C)C(C)c1ccco1)CCN(C(=O)c1ccc(C(C)=O)cc1)CC2 (centres undefined)	x	n	x	x	x	n
COc1ccc(CC2C(=O)NC(C)C(=O)N(C)C3Cc4ccc(cc4)Oc4cc(ccc4O)CC(C(=O)NC(C)C(=O)NC(C)C(=O)N2C)N(C)C3=O)cc1 (centres undefined)	-101	u	u	u	u	u
COC(=O)C1=C(C)N=C2SC(C)C(=O)N2C1c1ccc(C(=O)OC)cc1 (centres undefined)	-87.6	n	u	n	n	n
COc1ccccc1NS(=O)(=O)c1cc(NC(=O)c2ccc(NC(C)=O)cc2)ccc1N1CCOCC1	n	n	n	u	u	n
CC(C)(C)N=C1NC(=NC(C)(C)C)c2ccccc21	-63	u	15µM	u	u	n
Cc1[nH]c2ccccc2c1/C=N/NC(N)=S	n	u	u	n	n	u
COC(=O)C1=CN(Cc2cccs2)C=C(C(=O)OC)C1c1cccc(O)c1	n	n	n	7.08µM	n	n
